From PubChem BioAssay
An excerpt weighted towards active compounds, which were near 1.3% of everything screened.
RXFP1 antag: antagonists of human relaxin receptor RXFP1. HEK293-RXFP1, relaxin-stimulated cAMP HTRF, 30 min; hits give low values. 0.59% of 350,000 active. activity change, negative = inhibition, % at 57.5 µM. Q9HBX9;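 active = activity change of -60% or lower, but not beyond a set lower limit; inconclusive = change between -60% and -40%, or beyond the set limit; inactive = change above -40%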; also: % is scaled to controls: 0 for no effect and ±100 for the full control effect
Target sequence (Q9HBX9 whole entry, looked up): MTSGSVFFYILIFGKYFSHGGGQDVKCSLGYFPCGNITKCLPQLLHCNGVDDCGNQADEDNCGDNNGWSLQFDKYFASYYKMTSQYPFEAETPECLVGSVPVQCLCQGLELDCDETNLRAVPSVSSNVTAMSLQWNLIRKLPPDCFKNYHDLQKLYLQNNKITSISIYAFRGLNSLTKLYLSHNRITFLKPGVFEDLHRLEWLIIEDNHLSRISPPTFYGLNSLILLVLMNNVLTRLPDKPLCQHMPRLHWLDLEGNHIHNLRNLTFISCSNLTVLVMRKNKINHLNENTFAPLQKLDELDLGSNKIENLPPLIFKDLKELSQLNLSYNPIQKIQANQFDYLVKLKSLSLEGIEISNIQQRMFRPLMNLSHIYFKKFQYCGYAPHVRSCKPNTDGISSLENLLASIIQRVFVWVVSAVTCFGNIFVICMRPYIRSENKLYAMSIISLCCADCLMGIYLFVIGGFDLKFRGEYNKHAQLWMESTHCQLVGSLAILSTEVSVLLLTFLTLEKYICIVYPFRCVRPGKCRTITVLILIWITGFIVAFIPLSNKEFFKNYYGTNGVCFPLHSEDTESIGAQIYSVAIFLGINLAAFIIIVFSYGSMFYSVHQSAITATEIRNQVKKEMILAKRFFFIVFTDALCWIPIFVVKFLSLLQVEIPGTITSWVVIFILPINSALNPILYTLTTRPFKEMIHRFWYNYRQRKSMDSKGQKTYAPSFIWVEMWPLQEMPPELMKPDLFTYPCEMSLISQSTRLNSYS
pAkt inh: inhibitors of Akt phosphorylation. 0.32% of 360,000 active. activity change, % for hits at 50 µM. Neuro2A IGF-stimulated pAkt S473 HTRF, 20 min; hits give low values. AID 651550; in the data active = activity change below about -80%; inconclusive = mostly about -51% to -80%; also: % is scaled to controls: 0 for no effect and ±100 for the full control effect
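Neuro2A cells in DMEM with 0.5% FBS, overnight at 37 deg C, given compound at single 50 µM final, then IGF (6 nM final) for 20 min at 37 deg C. Lysed; phospho-Akt Ser473 by HTRF after 24 h, 665/615 ratio.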
TSHR antagonist: human thyrotropin receptor antagonism | TSHR-expressing cells, TSH-stimulated cAMP HTRF, 2 h; hits give low values | activity change, negative = inhibition, % at 11.5 µM | 0.2% of 330,000 active;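 active = activity change below a set negative limit, meaning inhibition stronger than a set level, cut at about -70% in these data; inconclusive = activity change between two set negative limits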; also: % is scaled to controls: 0 for no effect and ±100 for the full control effect
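Antagonism was scored as loss of TSH-driven cAMP in TSHR cells, stimulated with 4nM TSH (EC80) for 2 hours at 37 deg C and detected by homogeneous HTRF competition immunoassay.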
gsp antag: antagonizes gsp, the McCune-Albright syndrome mutation; Potency, µM (titrated, usually from 76.9 µM), for inactives: at the highest dose activity change, negative = inhibition, usual class: inhibitors; 0.4% of 340,000 active; gsp-mutant cells, cAMP HTRF, 30 min; calls by dose curve; cell line not stated here;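 also: intracellular cAMP measured with PDE inhibitor Ro 20-1724 present during compound exposure; potency is read from the fitted curve at half-maximal effect; % is scaled to controls: 0 for no effect and ±100 for the full control effect; nearly all actives have a fitted effect of over 65% in size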
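Measurement of cellular cAMP by homogeneous time-resolved fluorescence following a 30 min compound exposure at 37C. The PDE inhibitor […] was present throughout; the assay buffer was DPBS with 0.05% BSA and 0.005% Tween 20.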
gsp agonist: gsp mutant agonism; gsp mutant cells, cAMP HTRF, 30 min; Potency, µM (titrated, usually from 76.9 µM), without a hit: at the highest dose activation (cAMP increase), hits mostly activators; 0.13% of 340,000 active; active = well fitted activation curve with a large enough effect; inconclusive = small, poorly fitted or top-dose-only effect, or another doubt; inactive = no such curve, though single readings can be large or run the other way; cell line not stated here;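 also: phosphodiesterase inhibitor Ro 20-1724 added with compounds to block cAMP breakdown; potency is read from the fitted curve at half-maximal effect; nearly all actives have a fitted effect of over 60% in size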
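Cells in DMEM/10% FBS with G418 were pretreated with compounds in DMSO plus […] (300 uM stock) for 30 min at 37C. cAMP was measured by HTRF (cAMP-d2 plus anti-cAMP antibody-K) after 30 min at room temperature.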
RXFP1 agonist: activates the human relaxin receptor RXFP1. HEK293T-RXFP1 cAMP TR-FRET, 30 min; response scale: percent of porcine relaxin response, buffer zero. Potency, µM (series often up to 57.5 µM), for inactives: at the top dose activation, usual class: activators. 0.3% of 370,000 active; active = well fitted activation curve with a large enough effect; inconclusive = small, poorly fitted or top-dose-only effect; also: potency is read from the fitted curve at half-maximal effect; % is scaled to controls: 0 for no effect and ±100 for the full control effect; nearly all actives have a fitted effect of over 60% in size
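cAMP rise read by TR-FRET after 30 min, 37C compound exposure (up to 58 uM) in RXFP1-transfected HEK293 cells with Ro 20174 present. EC50 from Hill-equation fits, with 29 nM porcine relaxin as 100% and buffer as basal.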
* hit, by the source's call; i = inactive; ? = inconclusive; / = no result given; [ ] = dose if it differs, or a comment.

SMILES	RXFP1 antag	pAkt inh	TSHR antagonist	gsp antag	gsp agonist	RXFP1 agonist
CN1CCN(CCOC2Cc3ccccc3Sc3ccc(Cl)cc32)CC1 (stereo unspecified)	-70*	i	8	-1%	3%	0%
CCO[C@@H]1OC(C(=O)NCc2ccccc2)=C[C@H](C2CCCCC2)[C@H]1CCCO	/	i	-8	11µM*	-9%	-1%
COc1ccc([C@H]2[C@H](C(=O)C(C)(C)C)N3N=Cc4ccccc4C3[C@]23N=C(c2ccccc2)OC3=O)cc1OC (stereo partly specified)	-5	-106%*	-9	-1%	-14%	2%
CC(CNC(=O)c1ccc2c(c1)nc1n2CCOC1)c1ccccc1 (stereo unspecified)	17	/	/	/	/	-2%
COC(=O)c1ccccc1NC(=O)CSc1nnc2cc(C)c3cc(C)cc(C)c3n12	-6	/	/	/	/	0%
CC(C)N=c1scc(-c2ccco2)n1/N=C/c1ccc(O)c(O)c1	/	i	-43	?	23%	2%
COc1ccc(Cl)cc1NC(=O)Cn1nnc(C(=O)NCCc2ccc(OC)c(OC)c2)c1N	3	i	-9	-2%	-37%	0%
CCN(C(=O)COC(=O)c1cc(-c2ccccc2)nc2ccc(Br)cc12)C1CCS(=O)(=O)C1 (stereo unspecified)	7	i	-1	?	59%[15.4 µM]	25µM*
CC1=C(C(=O)N2CCOCC2)CC(CC(=O)NC2CC2)C(=O)N1Cc1ccc(F)cc1 (stereo unspecified)	/	i	/	/	/	/
O=C(O)CCSc1ccc2ccccc2n1	23	i	14	25%	?	18µM*
O=C(Nc1ccc(Cl)cc1)c1cncs1	3	i	-5	50µM*	6%[15.4 µM]	0%
Cc1cccc(N2CCN(C(=O)C3CCN(c4nnc(-n5cccc5)s4)CC3)CC2C)c1 (stereo unspecified)	-68*	i	-15	28µM*	-15%	6%
Cc1ccc(C(C)C)c(OCC(=O)Nc2ccc3c(c2)nc(CCN2CCCCC2)n3C)c1	-61*	i	-16	4%	?	5%
C/C(O)=c1/c(=O)nc2cccc3c2=c1c1ccccc1c3=O	16	i	7	6%	-13%[15.4 µM]	-1%
CC(=O)c1ccc(NC(=O)C2CCCN(S(=O)(=O)c3cn(C)cn3)C2)cc1 (stereo unspecified)	-8	/	/	/	/	2%
COc1ccc(Nc2nc(N)nc(CSc3nc(C)cc(C)n3)n2)cc1	-2	i	0	-6%	7%[15.4 µM]	1%
N#Cc1c(C(F)(F)F)cc(-c2ccc(Cl)cc2)[nH]c1=O	-10	i	?	35µM*	24%	4%
CCn1c(SCC(=O)NC2CCCCC2)nnc1-c1cccs1	-9	-98%*	16	3%	?	5%
COc1cc(-c2cc(OC)c3c(C)oc(C)c3c(=O)c2)ccc1OC(=O)c1ccccc1C	-65*	/	/	/	/	-3%
Cc1ccc(C)c(C(=O)CN2C(=O)CCC2=O)c1	1	i	-4	0%[15.4 µM]	-1%	1%
CCOC(=O)C(=O)N1CCN(c2nc(-c3ccc(Cl)cc3)cs2)CC1	3	i	9	-25%	-42%	0%
COCCNC(=O)c1cnn2c1NC(c1ccco1)CC2C(F)(F)F (stereo unspecified)	-2	i	-7	16%	12%	-3%
CCCCn1c(SCC(=O)NC2CCCC2)nnc1-c1ccco1	5	i	-9	1%	7%[15.4 µM]	0%
CSc1nnc(NC(=O)c2nc(S(=O)(=O)Cc3ccccc3)ncc2Cl)s1	-63*	i	-38	32µM*	-10%[15.4 µM]	0%
COc1ccccc1CNC(=O)CSc1ncc2c(n1)-c1ccc(Cl)cc1N(Cc1ccccc1)S2(=O)=O	7	/	/	/	/	4.5µM*
SMILES	RXFP1 antag	pAkt inh	TSHR antagonist	gsp antag	gsp agonist	RXFP1 agonist
COc1ccccc1CNC(=O)CSc1ncc2c(n1)-c1ccccc1N(Cc1ccc(C)cc1)S2(=O)=O	/	/	/	/	/	14%
CCOC(=O)CNC(=O)CSc1nnc(-c2cccc(C)c2)n1-c1ccc(OC)cc1	-2	i	12	6.3µM*	-5%	1%
Cc1cc(C)cc(NC(=O)CN2C(=O)C3CC=CCC3C2=O)c1 (stereo unspecified)	5	i	-9	9%	-13%	3%
Cc1c(C(=O)/C=C/N(C)C)nnn1-c1ccc(F)c(Cl)c1	-26	i	-5	-16%	-39%	5%
COc1ccccc1/C=C/C(=O)c1c2c(c(C)[nH]c1=O)CCCC2	1	i	-19	50µM*	25%	-1%
CCCCc1ccc(NC(=S)N2CCN(c3ccccn3)CC2)cc1	-69*	i	-7	-11%	-20%	0%
O=C(Cc1ccccc1F)Nc1nc(-c2ccc(F)cc2)cs1	-93*	i	-28	-16%	-5%	-1%
CC/C=C(/C(=O)N[C@@H]1C(=O)N2C(C(=O)OCOC(=O)C(C)(C)C)=C(COC(N)=O)CS[C@H]12)c1csc(N)n1	-14	/	/	/	/	/
CCc1ccccc1NC(=O)CCC(=O)N1CC(C)Oc2ccc(C)cc21 (stereo unspecified)	-11	/	/	/	/	0%
CCN(CC)S(=O)(=O)c1cc(NC(=O)NCCCl)ccc1C	-5	i	-71*	10%	6%[15.4 µM]	4%
CCOC(=O)CCS(=O)(=O)c1nc(-c2ccccc2)cc(C(F)(F)F)n1	/	i	?	29%	1%	1%
Cc1ccc(-c2nc3ccc(C(=O)O)cc3nc2-c2ccc(C)cc2)cc1	6	-123%*	?	?	19%	5%
O=C1c2[nH]nc(-c3ccccc3O)c2C(c2ccccc2)N1Cc1ccco1 (stereo unspecified)	-7	i	-6	?	-31%	-1%
CCOc1cccc(-c2c(C(=O)N/N=C/c3sccc3C)nnn2-c2nonc2N)c1	-2	i	-11	?	-1%	1%
Cc1noc2ncnc(N3CCN(c4cccc(Cl)c4)CC3)c12	-4	i	-16	35µM*	10%	0%
O=c1c2ccsc2ncn1Cc1cccc(C(F)(F)F)c1	16	i	4	-2%	13µM*	3%
COC1=C(N)C(=O)c2nc(-c3nc(C(=O)O)c(C)c(-c4ccc(OC)c(OC)c4O)c3N)ccc2C1=O	/	i	-72*	?	/	-1%
O=C(c1ccc(S(=O)(=O)N2CCCC2)cc1)N1CCCc2ccccc21	-2	i	-8	-3%	-16%	0%
COc1cc(OC)cc(C(=O)NNC(=O)c2ccccn2)c1	-94*	i	-8	-7%	-8%[15.4 µM]	0%
